Data on 40 compounds can be found in PubChem BioAssay (NCI).

Structures are written as SMILES. The panel holds about 83,000 compounds, 20% with a hit somewhere; the sample as a whole holds those more often.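 48-hour exposure, single concentration, 96-well plates; percent growth endpoint where 0 means no net growth. Active: below 10.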 Activity calls are given as the source filed them.

The assay deals with NCI-H522 lung. Briefly: NCI-60 one-dose screen, 48 h (100 = growth as untreated, 0 = no growth, -100 = all killed). The settings on record: 10 µM. As for the experimental part: Growth inhibition of the NCI-H522 human Non-Small Cell Lung tumor cell line is measured as a screen for anti-cancer activity. Cells are grown in 96 well plates and exposed to the test compound for 48 hours. Compounds are tested at a single concentration, which is 10^-5 M for most compounds. The reported endpoint is percent growth (GI% or GIPRCNT), where numbers from 0 - 100% represent growth inhibition, and numbers from -100% - 0 represent cell death. For example, a value of 40 represents 60% growth inhibition. A value of 0 means no net growth occurred over the course of the experiment. A value of -40 indicates 40% of cells at the beginning of the experiment died by the end of the experiment. A value of -100 means all cells are dead at the end of the experiment.
NCI-60 Human Tumor Cell Lines Screen was performed using the standard one-dose NCI protocol, which is described in more detail at https://dtp.cancer.gov/discovery_development/nci-60/default.htm.
Compounds with GIPRCNT values below 10 were considered active. Activity score was based on GIPRCNT using the following formula: […]
Score is 0 for GIPRCNT values of 100 or above, 50 for GIPRCNT values of 0, and 100 for GIPRCNT values of -100.
`O=C([Se]C1C=CCCC1)c1ccc(C(=O)[Se]C2C=CCCC2)s1` (stereo not given): the growth is -92.8% (active).

Regarding `COC(=O)CCn1c(-c2ccc(-n3cc(-c4ccc(O[C@H]5O[C@@H]6OC7(C)CC[C@H]8[C@H](C)CC[C@@H]([C@H]5C)[C@@]68OO7)cc4)nn3)cc2)nc2ccccc21`, the growth is -22.8% (active).

In the case of `COc1ccc(/C=C/C(=O)c2nc3ccccc3n2Cc2ccc(Br)cc2)cc1`, the growth is 76.4% (inactive).

Turning to `C[C@H]1[C@H](OC(=O)CCC(=O)Nc2cnccn2)O[C@@H]2OC3(C)CC[C@H]4[C@H](C)CC[C@@H]1[C@@]24OO3`, the growth is -13.6% (active).

Regarding `O=C(/C=C/c1ccccc1)c1nc2ccccc2n1Cc1ccc(F)cc1`, the growth was -33% (active).

Regarding `O=C(/C=C/c1ccc(Br)cc1)c1nc2ccccc2n1Cc1ccc(Br)cc1`, the growth was -39.8% (active).

In the case of `CC[C@]12C=CCN3CC[C@@]4(c5ccc(OC)cc5N(C)[C@H]4[C@@](O)(C(=O)OC)[C@@H]1OC(=O)CCC[P+](C1CCCCC1)(C1CCCCC1)C1CCCCC1)[C@@H]32`, the growth is -82.2% (active).

With `COC(=O)C[C@](O)(CCC(C)C)C(=O)O[C@H]1C(OC)=C[C@@]23CCCN2CCc2cc4c(cc2[C@@H]13)OCO4`, the growth was -70% (active).

As to `CC[C@]12C=CCN3CC[C@@]4(c5ccc(OC)cc5N(C)[C@H]4[C@@](O)(C(=O)OC)[C@@H]1OC(=O)CCCC[P+](c1ccc(OC)cc1)(c1ccc(OC)cc1)c1ccc(OC)cc1)[C@@H]32`, the growth was -81.9% (active).

`CC[C@]12C=CCN3CC[C@@]4(c5ccc(OC)cc5N(C)[C@H]4[C@@](O)(C(=O)OC)[C@@H]1OC(=O)CCC[P+](c1ccc(F)cc1)(c1ccc(F)cc1)c1ccc(F)cc1)[C@@H]32`: the growth was -17.7% (active).

For `CC1=C(CCC=NNC(N)=O)C2=C(C)C3(CC3)[C@@](C)(O)C(=O)C2=C1`, the growth was -90.4% (active).

Regarding `CC1=C(COCCOC(=O)c2ccc(S(=O)(=O)F)cc2)C2=C(C)C3(CC3)[C@@](C)(O)C(=O)C2=C1`, the growth is -72.2% (active).

With `O=C(/C=C/c1ccc(Cl)cc1)c1nc2ccccc2n1Cc1ccc(Br)cc1`, the growth is 76% (inactive).

Regarding `C#CCCCN(CCNc1ccnc2cc(Cl)ccc12)C(=O)CCC(=O)O[C@@H]1O[C@@H]2OC3(C)CC[C@H]4[C@H](C)CC[C@@H]([C@H]1C)[C@@]24OO3`, the growth was 8.38% (active).

`CN(C)CCc1cn(C2CCC2)c2cccc(O)c12`: the growth was 83.6% (inactive).

Consider `COc1cc2cc(C(=O)N3C[C@@H](CCl)c4c3cc(OC(=O)N3CCN(C(=O)CCC(=O)N5CCN(C)CC5)[C@@H]5CSSC[C@@H]53)c3ccccc43)[nH]c2c(OC)c1OC`, for which the growth is -82.7% (active).

Turning to `C[C@H]1[C@H](OC(=O)CCC(=O)N(CCCc2cn(-c3ccc([N+](=O)[O-])cc3)nn2)CCNc2ccnc3cc(Cl)ccc23)O[C@@H]2OC3(C)CC[C@H]4[C@H](C)CC[C@@H]1[C@@]24OO3`, the growth is 5.13% (active).

For `Cc1c2oc3c(C)ccc(C(=O)N[C@@H]4C(=O)N[C@H](C(C)C)C(=O)N5CCC[C@H]5C(=O)N(C)CC(=O)N(C)[C@@H](C(C)C)C(=O)OC4C)c3nc-2c(C(=O)N[C@@H]2C(=O)N[C@H](C(C)C)C(=O)N3CC(=O)C[C@H]3C(=O)N(C)CC(=O)N(C)[C@@H](C(C)C)C(=O)OC2C)c(N)c1=O` (stereo not given in full), the growth was -38.6% (active).

Turning to `O=C(/C=C/c1ccco1)c1nc2ccccc2n1Cc1ccc(F)cc1`, the growth is 62.1% (inactive).

On to `CC[C@]12C=CCN3CC[C@@]4(c5ccc(OC)cc5N(C)[C@H]4[C@@](O)(C(=O)OC)[C@@H]1OC(=O)CCC[P+](c1ccc(C)cc1)(c1ccc(C)cc1)c1ccc(C)cc1)[C@@H]32`, for which the growth was -86.3% (active).

As for `O=C(/C=C/c1ccc(Cl)cc1Cl)c1nc2ccccc2n1Cc1ccc(F)cc1`, the growth was 76.2% (inactive).

With `CC1=C(CCC=O)C2=C(C)C3(CC3)[C@@](C)(O)C(=O)C2=C1`, the growth was -90% (active).

As to `O=C(NCCCCC(c1ccc(F)cc1)c1ccc(F)cc1)Nc1ccc([N+](=O)[O-])c(C(F)(F)F)c1`, the growth is -16.9% (active).

On to `CC(C)C[C@H](NC(=O)CNC(=O)C[C@H]1O[C@@H]2OC3(C)CC[C@H]4[C@H](C)CC[C@@H]([C@H]1C)[C@@]24OO3)B(O)O`, for which the growth was -73.8% (active).

Take `COc1cc2cc(C(=O)N3C[C@@H](CCl)c4c3cc(OC(=O)N3CCN(C)[C@@H]5CSSC[C@H]53)c3ccccc43)[nH]c2c(OC)c1OC`: the growth is -68% (active).

Regarding `O=C(NC([Se])=NC1CCCCC1)c1ccc2c(c1)OCO2`, the growth was 42.1% (inactive).

In the case of `CC1=C(C=O)C2=C(C)C3(CC3)[C@@](C)(O)C(=O)C2=C1`, the growth is -76.5% (active).

With `CC(C)N=C([Se])NC(=O)c1ccccc1`, the growth is -77.7% (active).

Regarding `O=C(/C=C/c1ccc(Cl)cc1)c1nc2ccccc2n1Cc1ccc(F)cc1`, the growth was 34.9% (inactive).

As for `COc1cc(OC)c(S(=O)(=O)N(CCCl)CCCl)cc1C(=O)/C=C/c1cc(OC)c(OC)c(OC)c1`, the growth was -69.1% (active).

As to `CC[C@]12C=CCN3CC[C@@]4(c5ccc(OC)cc5N(C)[C@H]4[C@@](O)(C(=O)OC)[C@@H]1OC(=O)CCCC[P+](c1ccc(C)cc1)(c1ccc(C)cc1)c1ccc(C)cc1)[C@@H]32`, the growth is -82.7% (active).

In the case of `O=C(/C=C/c1ccc(F)cc1)c1nc2ccccc2n1Cc1ccc(Br)cc1`, the growth is -64% (active).

With `CC[C@@]12CC(C(=O)OC)=C3Nc4cc5c(cc4[C@@]34CCN(C[C@H]3O[C@H]31)[C@@H]24)[C@@H]1[C@H](O5)[C@@H](O)[C@@]2(CC)CC(C(=O)OC)=C3Nc4cc(OC)ccc4[C@@]34CCN1[C@@H]24`, the growth is 2.96% (active).

`CCOP(=O)(CC(F)(F)C(F)(F)F)OCC`: the growth is -77.3% (active).

Take `CCOP(=O)(OCC)C(NC(C)=O)C(=O)SCCN` (stereo not given): the growth was 98.7% (inactive).

Take `CC1=C2C(=C[C@@](C)(COP(=O)(Oc3ccccc3)Oc3ccccc3)[C@@H]2O)C(=O)[C@@](C)(O)C12CC2`: the growth is -93.4% (active).

Take `COc1ccc(OC)c(/C=C/C(=O)c2nc3ccccc3n2Cc2ccc(F)cc2)c1`: the growth was -52.4% (active).

`C=CC[Se]C(=O)c1ccc(C(=O)[Se]CC=C)s1`: the growth is -95.5% (active).

For the compound `N#C[Se]CC(=O)Nc1cccc(C(F)(F)F)c1`, the growth is -70.2% (active).

`O=C(NC([Se])=NC1CCCCC1)c1ccccc1`: the growth is -30.9% (active).
